Structures are written as SMILES. Inconclusive results are not listed. Active and inactive are the calls of the source. Calls come from the whole dose curve; as a rule, active = well fitted curve in the direction sought with a large enough effect; inconclusive = small, poorly fitted or top-dose-only effect, or another doubt; inactive = no such curve, though single readings can be large; an effect the other way counts as inactive or inconclusive.
Potency is the fitted concentration of half-maximal effect.

One experiment is described as follows: Quantitative High-Throughput drug screen in 47 multiple myeloma cell lines against the NCATS MIPE library collection: MOLP8_DSMZ cell viability assay (AID 1918977).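 For viability (% of control): 100% = DMSO-only wells and 0% = media-only wells without cells.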 Note: nearly all actives have a fitted effect of over 45% in size. The following applies: MOLP8 myeloma viability, CellTiter-Glo ATP luminescence, 48 h; series mostly up to 45.8 µM; viability (% of control): at the top concentration. The gist of the method:
(§1)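 Inhibition of viability over 48 h was scored by ATP content (CellTiter-Glo) in 500-cell wells. Zero and full viability were defined by media-only and DMSO-only wells.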
Turning to `CCC(=O)NC[C@H](Cc1ccc(OCCc2nc(-c3ccccc3)oc2C)cc1)NC(C)=CC(=O)c1ccc(C(F)(F)F)cc1`, the Potency is 23.5 µM (active).
Consider `COc1cc2c(cc1OC)CN(CCc1ccc(NC(=O)c3cc(OC)c(OC)cc3NC(=O)c3cnc4ccccc4c3)cc1)CC2`, for which the “viability (% of control)” value was 83.8% (inactive).
Same read-out and setting: for `CC#CCn1c(N2CCC[C@@H](N)C2)nc2c1c(=O)n(Cc1nc(C)c3ccccc3n1)c(=O)n2C` the value was 101% (inactive).
On the same count and under the same terms, the same measure for `CCc1ccc(C=C2SC(=S)NC2=O)cc1`: 65.9% (inactive); for `COc1cccc([C@@H](C)NCCCc2ccccc2Cl)c1`: 98.3% (inactive).
Same read-out and setting: the same measure for `c1cc(-c2sc(-c3ccncc3)c(-c3ccncc3)c2-c2ccncc2)ccn1`: 110% (inactive).
Turning to `Cc1c(O)cccc1C(=O)N[C@@H](CSc1ccccc1)[C@H](O)CN1C[C@H]2CCCC[C@@H]2C[C@@H]1C(=O)NC(C)(C)C`, the Potency is 16.6 µM (active).
With `CCn1cc(C(=O)O)c(=O)c2ccc(C)nc21`, the “viability (% of control)” value was 95.7% (inactive).
For `CN[C@@H](C)C(=O)N[C@H]1CN(C(=O)CC(C)C)CC[C@H]2CC[C@@H](C(=O)NC(c3ccccc3)c3ccccc3)N2C1=O`, the “viability (% of control)” value is 87.3% (inactive).
Still for that read-out and setting: for `CC(C)(C)OC(=O)N[C@H]1CCCCCC=C[C@@H]2C[C@@]2(C(=O)NS(=O)(=O)C2CC2)NC(=O)[C@@H]2C[C@@H](OC(=O)N3Cc4cccc(F)c4C3)CN2C1=O` the value was 130% (inactive); for `COc1ccc(-c2nc(N3CCOCC3)c3sc(CN(C)c4ncc(C(=O)NO)cn4)cc3n2)cn1`, 4.66% (inactive); for `N[C@@]1(C(=O)O)CS(=O)(=O)[C@H]2[C@H](C(=O)O)[C@H]21`, 81.2% (inactive).
As to `C[C@]12CCC3c4ccc(O)cc4CCC3C1CCC2=O` (some centres undefined), the Potency was 20.9 µM (active).
Regarding `CC(C)=CC[C@@H](O)C1=CC(=O)c2c(O)ccc(O)c2C1=O`, the Potency is 0.418 µM (active).
Turning to `NC(=O)NN=Cc1ccc([N+](=O)[O-])o1`, the “viability (% of control)” value was 91.8% (inactive).
Take `CN1CCN(CCOc2cc(OC3CCOCC3)c3c(Nc4c(Cl)ccc5c4OCO5)ncnc3c2)CC1`: the Potency was 16.6 µM (active).
`CCOC1OC(=O)C[C@H]1NC(=O)[C@@H]1CCCN1C(=O)[C@@H](NC(=O)c1ccc(N)c(Cl)c1)C(C)(C)C` (some centres undefined): the “viability (% of control)” value was 90.2% (inactive).
Same read-out and setting: the same measure for `Nc1ncnc2ccccc12`: 122% (inactive).
As for `Nc1ncnc2c1nc(Cl)n2[C@@H]1O[C@H](CO)[C@@H](O)[C@@H]1O`, the Potency was 7.43 µM (active).
With `CC(C)(C)NC(=O)Nc1cccc(Nc2ncc(F)c(NC(C)(C)CO)n2)c1`, the “viability (% of control)” value is 96.7% (inactive).
The same measure, in the same setting: for `O=C(NOCC(O)CO)c1cc(Br)c(F)c(F)c1Nc1ccc(I)cc1F` (centres undefined) the value was 58.7% (inactive); for `CC(C)C(C)C=CC(C)C1CCC2C3=CC=C4CC(O)CCC4(C)C3CCC21C` (centres undefined), 105% (inactive).
As for `NC1CCC(Nc2nc(Nc3ccc(C(=O)N4CCCCC4)cc3)c3ncn(-c4cccc(F)c4)c3n2)CC1` (centres undefined), the “viability (% of control)” value was 104% (inactive).
Still for that read-out and setting: for `C=C1C(=O)OC(CCCCCCCC)C1C(=O)O` (centres undefined) the value was 62.1% (inactive).
Regarding `CC1(C)CCC2=C(O1)c1ccccc1C(=O)C2=O`, the Potency was 20.9 µM (active).
As for `Cn1cc(C=C2C(=O)Nc3cccnc32)c2ccccc21`, the “viability (% of control)” value is 85.3% (inactive).
As to `CN(C)Cc1ccc(-c2nc3cccc4c3n2CCNC4=O)cc1`, the Potency was 13.2 µM (active).
As to `O=c1[nH]cnc2c1ncn2[C@H]1CC[C@@H](CO)O1`, the “viability (% of control)” value is 146% (inactive).
Take `Cc1cc(OCCCc2c(C(=O)O)n(Cc3cccnc3)c3c(-c4c(COc5ccc(N6CCN([S+](C)(=O)[O-])CC6)cc5)nn(C)c4C)cccc23)cc(C)c1Cl`: the Potency is 20.9 µM (active).
In the case of `COC(=O)C1=CO[C@@H](O)[C@@H]2C(CO)=CC[C@@H]12`, the Potency is 23.5 µM (active).
For `CCCCCNC(=O)N1CCC(CN(Cc2ccc(Cl)cc2)Cc2ccc([N+](=O)[O-])s2)C1` (centres undefined), the Potency was 18.7 µM (active).
Turning to `Cc1nnc(C(C)C)n1C1C[C@H]2CC[C@@H](C1)N2CC[C@H](NC(=O)C1CCC(F)(F)CC1)c1ccccc1` (some centres undefined), the “viability (% of control)” value is 102% (inactive).
With `Cc1ccc(F)c(NC(=O)Nc2ccc(-c3cccc4[nH]nc(N)c34)cc2)c1`, the Potency is 26.4 µM (active).
Same read-out and setting: for `O=C(O)C(O)Cc1ccc(O)c(O)c1` (centres undefined) the value was 20.9 µM (active).
As for `COc1ccc(-c2coc3cc(O)cc(O)c3c2=O)cc1`, the “viability (% of control)” value is 93.2% (inactive).
Still for that read-out and setting: the same measure for `Cc1ccc([C@@H]2O[C@H](CO)[C@@H](O)[C@H](O)[C@@H]2O)cc1Cc1ccc(-c2ccc(F)cc2)s1`: 71.3% (inactive); for `OC[C@H]1O[C@@H](Oc2cc(O)cc(C=Cc3ccc(O)cc3)c2)[C@H](O)[C@@H](O)[C@H]1O`: 124% (inactive).
Take `CC[C@@]1(O)C[C@H](O[C@H]2C[C@H](N(C)C)[C@H](O[C@H]3C[C@H](O)[C@H](O[C@H]4CCC(=O)[C@H](C)O4)[C@H](C)O3)[C@H](C)O2)c2c(cc3c(c2O)C(=O)c2c(O)cccc2C3=O)[C@@H]1C(=O)OC`: the Potency was 0.296 µM (active).

The next experiment can be described thus: Quantitative High-Throughput drug screen in 47 multiple myeloma cell lines against the NCATS MIPE library collection: NCIH929_DSMZ cell viability assay (AID 1918978). Note: nearly all actives have a fitted effect of over 35% in size. The note with it: NCI-H929 myeloma viability, CellTiter-Glo ATP, 48 h; series mostly up to 45.8 µM; viability, % of control: at the top concentration. Summed up:
as §1
In the case of `CCC(=O)NC[C@H](Cc1ccc(OCCc2nc(-c3ccccc3)oc2C)cc1)NC(C)=CC(=O)c1ccc(C(F)(F)F)cc1`, the “viability, % of control” value was 90.6% (inactive).
In the case of `COc1cc2c(cc1OC)CN(CCc1ccc(NC(=O)c3cc(OC)c(OC)cc3NC(=O)c3cnc4ccccc4c3)cc1)CC2`, the Potency was 8.33 µM (active).
Take `CCc1ccc(C=C2SC(=S)NC2=O)cc1`: the “viability, % of control” value was 94.1% (inactive).
On to `c1cc(-c2sc(-c3ccncc3)c(-c3ccncc3)c2-c2ccncc2)ccn1`, for which the Potency was 8.33 µM (active).
Still for that read-out and setting: for `Cc1c(O)cccc1C(=O)N[C@@H](CSc1ccccc1)[C@H](O)CN1C[C@H]2CCCC[C@@H]2C[C@@H]1C(=O)NC(C)(C)C` the value was 23.5 µM (active).
Consider `CCn1cc(C(=O)O)c(=O)c2ccc(C)nc21`, for which the “viability, % of control” value is 104% (inactive).
Turning to `CN[C@@H](C)C(=O)N[C@H]1CN(C(=O)CC(C)C)CC[C@H]2CC[C@@H](C(=O)NC(c3ccccc3)c3ccccc3)N2C1=O`, the Potency was 11.8 µM (active).
On to `CC(C)(C)OC(=O)N[C@H]1CCCCCC=C[C@@H]2C[C@@]2(C(=O)NS(=O)(=O)C2CC2)NC(=O)[C@@H]2C[C@@H](OC(=O)N3Cc4cccc(F)c4C3)CN2C1=O`, for which the “viability, % of control” value was 102% (inactive).
Still for that read-out and setting: the same measure for `C[C@]12CCC3c4ccc(O)cc4CCC3C1CCC2=O` (some centres undefined): 89.6% (inactive).
`CC(C)=CC[C@@H](O)C1=CC(=O)c2c(O)ccc(O)c2C1=O`: the Potency was 0.264 µM (active).
On the same count and under the same terms, the same measure for `CN1CCN(CCOc2cc(OC3CCOCC3)c3c(Nc4c(Cl)ccc5c4OCO5)ncnc3c2)CC1`: 18.7 µM (active).
Regarding `CCOC1OC(=O)C[C@H]1NC(=O)[C@@H]1CCCN1C(=O)[C@@H](NC(=O)c1ccc(N)c(Cl)c1)C(C)(C)C` (some centres undefined), the “viability, % of control” value is 120% (inactive).
For the compound `Nc1ncnc2ccccc12`, the Potency is 26.4 µM (active).
Still for that read-out and setting: for `Nc1ncnc2c1nc(Cl)n2[C@@H]1O[C@H](CO)[C@@H](O)[C@@H]1O` the value was 8.33 µM (active).
Turning to `CC(C)(C)NC(=O)Nc1cccc(Nc2ncc(F)c(NC(C)(C)CO)n2)c1`, the “viability, % of control” value is 102% (inactive).
As to `O=C(NOCC(O)CO)c1cc(Br)c(F)c(F)c1Nc1ccc(I)cc1F` (centres undefined), the Potency is 1.05 µM (active).
For the compound `CC(C)C(C)C=CC(C)C1CCC2C3=CC=C4CC(O)CCC4(C)C3CCC21C` (centres undefined), the “viability, % of control” value is 112% (inactive).
On the same count and under the same terms, for `NC1CCC(Nc2nc(Nc3ccc(C(=O)N4CCCCC4)cc3)c3ncn(-c4cccc(F)c4)c3n2)CC1` (centres undefined) the value was 88.3% (inactive).
As for `CN(C)Cc1ccc(-c2nc3cccc4c3n2CCNC4=O)cc1`, the Potency is 18.7 µM (active).
Turning to `O=c1[nH]cnc2c1ncn2[C@H]1CC[C@@H](CO)O1`, the “viability, % of control” value was 127% (inactive).
`Cc1cc(OCCCc2c(C(=O)O)n(Cc3cccnc3)c3c(-c4c(COc5ccc(N6CCN([S+](C)(=O)[O-])CC6)cc5)nn(C)c4C)cccc23)cc(C)c1Cl`: the Potency was 3.32 µM (active).
For `Cc1nnc(C(C)C)n1C1C[C@H]2CC[C@@H](C1)N2CC[C@H](NC(=O)C1CCC(F)(F)CC1)c1ccccc1` (some centres undefined), the Potency is 9.35 µM (active).
As for `Cc1ccc(F)c(NC(=O)Nc2ccc(-c3cccc4[nH]nc(N)c34)cc2)c1`, the Potency is 9.35 µM (active).
On to `O=C(O)C(O)Cc1ccc(O)c(O)c1` (centres undefined), for which the “viability, % of control” value was 104% (inactive).
With `COc1ccc(-c2coc3cc(O)cc(O)c3c2=O)cc1`, the “viability, % of control” value is 127% (inactive).
Regarding `CC[C@@]1(O)C[C@H](O[C@H]2C[C@H](N(C)C)[C@H](O[C@H]3C[C@H](O)[C@H](O[C@H]4CCC(=O)[C@H](C)O4)[C@H](C)O3)[C@H](C)O2)c2c(cc3c(c2O)C(=O)c2c(O)cccc2C3=O)[C@@H]1C(=O)OC`, the Potency is 0.264 µM (active).

The values are drawn from PubChem BioAssay (NCATS).
